# In PubChem BioAssay AID504332 (National Center for Advancing Translational Sciences (NCATS), 2011):
# Among all 350,000 compounds or so, about 31,000 (8.9%) were called active. A call without a number means that no potency is given here. Another 15% or so got no clear call; they are omitted. The sample holds actives, similar compounds and a random draw of the others, so the mix is not that of the screen. Unmarked numbers belong to inactive results. Calls follow the shape of the dose curve; as a rule, active = well fitted inhibition curve with a large enough effect; inconclusive = small, poorly fitted or top-dose-only effect; inactive = no such curve, though single readings can be large or run the other way.
# Target: Histone-lysine N-methyltransferase EHMT2 (Homo sapiens) (UniProt Q96KQ7)
# Sequence (Q96KQ7 913-1193 limits assumed): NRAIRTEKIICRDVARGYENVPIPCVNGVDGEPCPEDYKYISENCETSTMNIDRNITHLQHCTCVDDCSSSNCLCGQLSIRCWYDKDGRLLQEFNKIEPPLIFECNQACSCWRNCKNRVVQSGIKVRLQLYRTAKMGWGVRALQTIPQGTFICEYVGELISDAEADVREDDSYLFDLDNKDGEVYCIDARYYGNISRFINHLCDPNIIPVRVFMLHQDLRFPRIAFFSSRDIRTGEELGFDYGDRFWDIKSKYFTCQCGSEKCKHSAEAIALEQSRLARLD
# Assay: qHTS Assay for Inhibitors of Histone Lysine Methyltransferase G9a; also: nearly all actives have a fitted effect of over 75% in size
# Settings: G9a H3K9 monomethylation, AlphaScreen, 2 h; series mostly up to 59 µM
# Outline: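 G9a (20 nM) preincubated 15 min RT with compounds, then 500 nM biotinylated H3K9 peptide and 20 uM SAM added; 2 h RT reaction. Monomethyl-H3K9 product detected by AlphaScreen with anti-H3K9me1 antibody, streptavidin donor and anti-rabbit IgG acceptor beads.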
# Potency is read from the fitted curve at half-maximal effect.
SMILES,Potency,"activity, negative = inhibition"
O=C(c1ccncc1)c1ccc([N+](=O)[O-])cc1,inactive,–
O=C(O)CN1c2cccc3cccc(c23)S1(=O)=O,44.7 µM (active),–
COCCNC(=O)CCCN1C(=O)c2ccccc2Sc2ncccc21,inactive,–
CCOc1ccc(C(=O)c2cn(Cc3ccc(F)cc3)c3ccc(F)cc3c2=O)cc1,inactive,–
CCn1cc(C(=O)OCC(=O)Nc2cccc(C)c2)c(=O)c2ccc(C)nc21,inactive,–
O=C(NC(=S)Nc1ccccc1C(=O)O)c1ccc(-c2ccc(Br)cc2)o1,22.4 µM (active),–
CCOc1ccc(NC(=O)Nc2cc(C)ccc2OC)cc1,inactive,–
COc1ccc(CCN(Cc2cc3cccc(C)c3[nH]c2=O)C(=O)N2CCCC2)cc1OC,–,-36.8% [at 12.7 µM]
COc1ccccc1C(=O)NCCC(=O)NCC(c1ccco1)N1CCCCC1 (configuration not stated),inactive,–
COc1ccc(C2=NN(C(=O)CSc3nnnn3C)C(c3ccco3)C2)cc1 (configuration not stated),inactive,–
COc1ccc2nc(SCc3ccccc3)nc(C)c2c1,inactive,–
Cc1ccc(C)c2[nH]c(=O)c(CN(Cc3cccnc3)C(=S)NCc3ccco3)cc12,50.1 µM (active),–
CCCCNC(=S)N/N=C1\CCCCc2ccccc21,inactive,–
Cc1cccc(CNC(=O)c2cnc3sc(N4CCCCC4)nn3c2=O)c1,inactive,–
CN(c1ccccc1)S(=O)(=O)c1ccc(C(=O)NCCc2ccccc2)cc1,inactive,–
O=C(NCc1ccc2c(c1)CCN2C(=O)c1ccccc1)Nc1cc(F)ccc1F,inactive,–
CC12CCC(=O)N1C(C(=O)NCCN1C(=O)S/C(=C\c3ccccc3F)C1=O)CS2 (configuration not stated),–,-5.94% [at 12.7 µM]
CCCCN=C1N/C(=C\c2ccco2)C(=O)N1c1ccccc1,44.7 µM (active),–
CCOC(=O)c1c(NC(=S)NC)sc2c1CCCC2,11.2 µM (active),–
CCc1ccc(NC(=O)Cn2nnc(C(=O)NCc3ccc(OC)cc3)c2N)cc1,inactive,–
Cc1cc(C)cc(OCC(=O)NC(C)c2ccccc2)c1 (configuration not stated),79.4 µM (active),–

SMILES,Potency,"activity, negative = inhibition"
CCC(=O)Nc1nnc(S(=O)(=O)N(CC(C)C)c2ccccc2)s1,inactive,–
Cc1cccc(NC(=O)c2sc(-c3ccccc3)nc2-c2ccc([N+](=O)[O-])cc2)c1,inactive,–
COc1cccc(-c2cc(C(=O)N/N=C/c3ccc(OC)c(COC(C)=O)c3)c3ccccc3n2)c1,inactive,–
COC(=O)c1nn(-c2cccc(Cl)c2)ccc1=O,inactive,–
N#Cc1c(C(F)(F)F)cc(-c2ccc(Cl)cc2)nc1SCC(=O)O,inactive,–
Cc1[nH]c2ccc(C(=O)N3CCN(C)CC3)cc2c1C,inactive,–
COc1ccc(C2CC(c3cccs3)=NN2c2ccccc2)cc1 (configuration not stated),inactive,–
COc1ccc2[nH]c(C(=O)N3CCN(C)CC3)c(C)c2c1,inactive,–
CCN(CC)c1ccc(NC(=O)C2CCC(CNc3c(N4CCCC4)c(=O)c3=O)CC2)c(C)c1 (configuration not stated),39.8 µM (active),–
CCOC(=O)c1c(-n2cnnn2)sc(C)c1C,8.91 µM (active),–
COc1ccc(-c2[nH]c3c(c2-c2c(-n4cccc4)n(C)c(=O)n(C)c2=O)c(=O)n(C)c(=O)n3C)cc1,inactive,–
COc1ccc(-c2nnc(SCC(=O)NC3CCCCC3)o2)cc1OC,–,5.72% [at 102 µM]
COc1ccc2c(c1)CCc1c(C(=O)Nc3cc(C)ccc3O)noc1-2,inactive,–
CCOc1ccc(NC(=O)CN(C)C(=O)Cc2sc(C)nc2-c2ccc(F)cc2)cc1OCC,inactive,–
CC(C)(C)C1C/C(=C/c2ccco2)C(=O)/C(=C/c2ccco2)C1 (configuration not stated),39.8 µM (active),–
CC(=O)Nc1ccc(NC(=O)c2sc3nc4c(c(-c5ccc(C)cc5)c3c2N)CCC4)cc1,inactive,–
Cc1nnc(NCc2ccccc2)c2c1nnn2Cc1ccc(F)cc1,inactive,–
O=C(Nc1nc2ccc(F)cc2s1)c1nc(SCc2ccccc2F)ncc1Cl,inactive,–
O=C(COc1ccccc1)Nc1cc2c3c(c1)CC(=O)N3CCC2,inactive,–
COc1ccc2[nH]c3ccc(OC)cc3c2c1,50.1 µM (active),–
CCCCN1C(=O)C(C)=C(C)C1OCCc1ccc(OC)c(OC)c1 (configuration not stated),–,-12% [at 0.501 µM]

SMILES,Potency,"activity, negative = inhibition"
Cc1cc2nc(NC(=O)c3ccc(S(=O)(=O)N4CCOCC4)cc3)sc2cc1C,inactive,–
Cc1cccc(-n2c(=O)c3c(c4cc(C)ccc4n3C)n(CC(=O)Nc3ccccc3Cl)c2=O)c1,inactive,–
Cc1ccc(-c2cc(-c3coc4ccccc4c3=O)c3c(n2)-c2cc(Cl)ccc2OC3)cc1,inactive,–
Cc1nc(Nc2ccc3c(c2)OCCO3)c2nnn(Cc3ccccc3Cl)c2n1,inactive,–
CCOC(=O)CCCN1CC(O)=C(c2nc3ccccc3s2)C1=N,inactive,–
CCn1c2ccc(F)cc2c2nnc(SCCN3CCOCC3)nc21,44.7 µM (active),–
COCCCn1c(CCC(=O)O)ccc1-c1ccc(F)cc1,11.2 µM (active),–
O=c1ccnc(Nc2ccc(Cl)cc2)[nH]1,–,1.74% [at 102 µM]
CC1CCN(S(=O)(=O)c2ccc3c(c2)N(CC(=O)NCCc2ccccc2)C(=O)CO3)CC1,inactive,–
Cc1ccc(S(=O)(=O)N2CCC(C(=O)NCC3CCCO3)CC2)cc1 (configuration not stated),inactive,–
CCC(C)NC(=O)/C=C/c1ccc(S(=O)(=O)NCc2ccco2)cc1 (configuration not stated),inactive,–
O=C(Nc1ncccc1O)c1ccc(S(=O)(=O)N2CCCCCC2)cc1,inactive,–
Cc1cccc(N2CCN(C(=O)c3cc4c(=O)oc5ccccc5c4s3)CC2C)c1 (configuration not stated),inactive,–
N#Cc1cccc(NC(=O)CN2CCCCCC2)c1,–,12.8% [at 102 µM]
CCN(CC)S(=O)(=O)c1ccc(N2CCOCC2)c(NC(=O)C2COc3ccccc3O2)c1 (configuration not stated),inactive,–
Cc1ccc(NNC(=O)c2c(F)cccc2Cl)cc1Cl,inactive,–
CC(C)CN(Cc1c(O)ccc2c(=O)c(-c3ccccc3)coc12)CC(C)C,inactive,–
Oc1ccccc1-c1cc(-c2ccc(Cl)cc2)n[nH]1,inactive,–
CCN1CCc2nc3sc(C(=O)Nc4ccccc4OC(F)(F)F)c(N)c3cc2C1,14.1 µM (active),–
COc1ccc(CN2C(=O)C(NC(=O)c3cccc(C)c3)(C(F)(F)F)N=C2c2ccccc2)cc1 (configuration not stated),inactive,–
